In PubChem BioAssay (NCATS):
Records with an inconclusive call do not appear. Entries that show only a call come without a potency. Calls of active or inactive are those of the source. Unless noted, the call rests on the fitted dose curve.

Assays:
[1] = Cytotoxicity counterscreen for inhibitors of SARS-CoV-2 cell entry (AID 1645845); conditions: outcome: dose series up to 57.1 µM unless noted; further: nearly all actives have a fitted effect of over 50% in size; further: potency means the concentration at half of the fitted maximal effect
In short: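 Expi293F/hACE2 cells seeded overnight; cpd pin-transferred in DMSO, 1 h preincubation, + media, 48 h 37 C 5% CO2; ATPLite 1step luminescence; normalized to cells and no cells.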

[2] = Primary qHTS to identify inhibitors of SARS-CoV-2 cell entry (AID 1645846); conditions: SARS-CoV-2 pseudovirus cell entry assay, luminescence; activity change, negative = inhibition: at 57.1 µM (top of the series) unless noted; further: nearly all actives have a fitted effect of over 45% in size; further: potency means the concentration at half of the fitted maximal effect
In short: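 HEK293 cells stably expressing human ACE2, pre-treated 1 h with compound, then infected with MLV particles pseudotyped with Wuhan-Hu-1 spike (C-terminal 19-aa truncation). Luciferase luminescence after 48 h at 37 °C, normalised to spike PP and bald PP.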

[3] = biological target: Nuclear receptor subfamily 1 group I member 3 (Homo sapiens) (UniProt Q14994); test: Primary qHTS for antagonist of constitutive androstane receptor (CAR) against the NCATS DSHEA and TCM libraries (AID 1794836; active means well fitted curve in the direction sought with a large enough effect)
Sequence of Nuclear receptor subfamily 1 group I member 3 (Homo sapiens) (Q14994 whole entry, looked up): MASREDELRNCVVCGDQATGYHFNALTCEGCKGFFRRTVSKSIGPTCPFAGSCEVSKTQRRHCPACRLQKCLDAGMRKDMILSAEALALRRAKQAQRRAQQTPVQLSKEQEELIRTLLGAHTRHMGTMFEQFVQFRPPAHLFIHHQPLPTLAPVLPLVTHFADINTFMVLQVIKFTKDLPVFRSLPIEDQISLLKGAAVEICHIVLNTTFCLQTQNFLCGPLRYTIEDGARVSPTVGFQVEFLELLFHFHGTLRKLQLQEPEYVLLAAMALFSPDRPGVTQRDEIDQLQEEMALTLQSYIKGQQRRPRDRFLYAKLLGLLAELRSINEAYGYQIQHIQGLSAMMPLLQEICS
In short: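 HepG2 cells stably carrying hCAR and a CYP2B6 luciferase reporter (2,500 cells/well) attached for 5 h, then received compounds with 48 uM CITCO for 24 h at 37C. ONE-Glo luminescence read antagonism; CellTiter-Fluor (405/540 nm) gave viability.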

[4] = VSVG counterscreen qHTS to identify inhibitors of SARS-CoV-2 cell entry (AID 1645847); further: potency means the concentration at half of the fitted maximal effect; nearly all actives have a fitted effect of over 65% in size
In short: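 HEK293-ACE2 cells (Expi293F, human ACE2) pretreated 1 h with compound, then infected with MLV-based VSV-G pseudotyped particles for 48 h at 37 C; luciferase luminescence normalized to VSV-G PP and bald PP wells.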

N#Cc1ccc(Cn2cncc2CN2CCN(c3cccc(Cl)c3)C(=O)C2)cc1
Potency [1]: inactive | Potency [2]: inactive

CC1Cc2ccccc2N1C(=O)Cc1nc(N2CCOCC2)cc(=O)[nH]1 (stereo unspecified)
Potency [1]: inactive | activity change, negative = inhibition [2]: -26.2%

CN(C(=O)CNC(=O)/C=C/c1cccc(Cl)c1)C1CCS(=O)(=O)CC1
Potency [1]: inactive | activity change, negative = inhibition [2]: -2.44%

COc1cc(-c2cn(C)c(=O)c3cnccc23)c(OC)cc1CN(C)C
Potency [1]: inactive | activity change, negative = inhibition [2]: -18.5%

O=C1OC(COc2ccccc2[N+](=O)[O-])CC1Cc1ccccc1 (stereo unspecified)
Potency [1]: inactive | activity change, negative = inhibition [2]: -2.39%

COc1ccccc1C(=O)Nc1cc2c(cc1N1CCCC1)n(C)c(=O)n2C
Potency [1]: inactive | activity change, negative = inhibition [2]: -27%

CCn1c(=O)c2c(nc(/C=C/c3ccc(OC)c(OC)c3)n2C)n(CC)c1=O
Potency [1]: inactive | Potency [2]: inactive

O=c1ncccn1[C@@H]1O[C@H](CO)[C@@H](O)[C@H]1O
Potency [1]: inactive | Potency [2]: inactive

Cn1cc(-c2c[nH]c3ncnc(N4CCOCC4)c23)cn1
Potency [1]: inactive | activity change, negative = inhibition [2]: -0.441%

COc1ccccc1C(=O)Nc1cc2c(cc1N1CCNC[C@H]1C)n(C)c(=O)n2C
Potency [1]: inactive | activity change, negative = inhibition [2]: -55.2%

CN[C@@H](C)C(=O)N[C@H](C(=O)N1CCC[C@H]1c1nc(C(=O)c2ccc(F)cc2)cs1)C1CCCCC1
Potency [1]: inactive | activity change, negative = inhibition [2]: -6.26%

CCNC(=O)Nc1ncc(-c2cc(-c3c(C)cc(OC)cc3C)nc(-c3cnccn3)n2)s1
Potency [1]: inactive | activity change, negative = inhibition [2]: -1.07%

Cc1noc(-c2ccc(-c3ccc(C4(C(=O)O)CC4)cc3)cc2)c1NC(=O)O[C@H](C)c1ccccc1
Potency [1]: inactive | Potency [2]: 35.5 µM (active)

CC(C)(CO)n1cc(C(=O)c2cncc(NC(=O)Cc3ccc(Cl)cn3)c2)c2cnc(N)nc21
Potency [1]: inactive | Potency [2]: inactive

CC(C)=CCC[C@](C)(O[C@@H]1O[C@H](CO[C@@H]2O[C@H](CO)[C@@H](O)[C@H](O)[C@H]2O)[C@@H](O)[C@H](O)[C@H]1O)[C@H]1CC[C@]2(C)[C@@H]1[C@H](O)C[C@@H]1[C@@]3(C)CC[C@H](O[C@@H]4O[C@H](CO)[C@@H](O)[C@H](O)[C@H]4O[C@@H]4O[C@H](CO)[C@@H](O)[C@H](O)[C@H]4O)C(C)(C)[C@@H]3CC[C@]12C
Potency [1]: inactive | activity change, negative = inhibition [2]: -3.97% [at 27.1 µM]

Cc1nn(C)c(COc2ccc(N3CCN(S(=O)(=O)N(C)C)CC3)cc2)c1-c1cccc2c(CCCOc3cccc4ccccc34)c(C(=O)O)n(CCN3CCOCC3)c12
Potency [1]: inactive | activity change, negative = inhibition [2]: -18.4%

Oc1ccc(Nc2nc(-c3ccc(Cl)cc3)cs2)cc1
Potency [1]: inactive | Potency [2]: 28.2 µM (active)

COc1cccc2c1c(O)c(C(=O)N(C)c1ccc(C(F)(F)F)cc1)c(=O)n2C
Potency [1]: inactive | activity change, negative = inhibition [2]: -9.47%

C[C@]12CCC3[C@@H](CC[C@H]4NC(=O)C=C[C@]34C)[C@@H]1CC[C@@H]2C(=O)Nc1cc(C(F)(F)F)ccc1C(F)(F)F (stereo partly specified)
Potency [1]: inactive | activity change, negative = inhibition [2]: -7.71%

O=C(c1ccc(NS(=O)(=O)c2cccc3cccnc23)cc1)N1CCN(CC2CC2)CC1
Potency [1]: inactive | activity change, negative = inhibition [2]: -15.9%

CC(=O)Nc1ccc(C(=O)Nc2ccccc2N)cc1
Potency [1]: 7.08 µM (active) | Potency [2]: inactive

Clc1cc2c(NC3CCCC3)nnc(-c3ccncc3)c2cc1Cl
Potency [1]: inactive | Potency [2]: inactive

Cc1onc(-c2ccc(F)cc2)c1COc1ccc(C(=O)N2CCS(=O)(=O)CC2)cn1
Potency [1]: inactive | activity change, negative = inhibition [2]: -25.8%

C[C@H]1C[C@@H](n2c(Nc3ccc(OC(F)(F)F)cc3)nc3cc(CCC(=O)O)ccc32)CC(C)(C)C1
Potency [1]: inactive | activity change, negative = inhibition [2]: 2.52%

CCO[C@@H]1OC(=O)C[C@@H]1NC(=O)[C@@H]1CCCN1C(=O)[C@@H](NC(=O)c1ccc(N)c(Cl)c1)C(C)(C)C
Potency [1]: inactive | activity change, negative = inhibition [2]: -14.2%

Cc1c(Cl)cccc1S(=O)(=O)Nc1nc(CCN2CCOCC2=O)cs1
Potency [1]: inactive | activity change, negative = inhibition [2]: -11.4%

COc1cc2c(NC3CCN(C4CCCCC4)CC3)nc(N3CCCN(C(C)C)CC3)nc2cc1OCCCN1CCCCC1
Potency [1]: 22.4 µM (active) | Potency [2]: 11.2 µM (active)

Cc1nc(NC(=O)N2CCC[C@H]2C(N)=O)sc1-c1ccnc(C(C)(C)C(F)(F)F)c1
Potency [1]: inactive | activity change, negative = inhibition [2]: -35.1%

N=C(N)c1ccc2nc(-c3cc(CC(=O)N[C@@H](CC(=O)O)C(=O)O)cc(-c4cc(S(N)(=O)=O)ccc4O)c3O)[nH]c2c1
Potency [1]: inactive | Potency [2]: inactive

CCCCOC(=O)NS(=O)(=O)c1sc(CC(C)C)cc1-c1ccc(Cn2ccnc2)cc1
Potency [1]: inactive | Potency [2]: inactive

Cc1cc(-c2cnn3c(NCC4CC(C)(O)C4)cc(Oc4cccnc4)nc23)ccc1C(=O)NC1CC1 (stereo unspecified)
activity change, negative = cytotoxicity [1]: 4.49% [at 5.25 µM] (inactive) | activity change, negative = inhibition [2]: -11.3% [at 5.25 µM]

O=C(NCC(=O)N1CC[C@H](NC2CCC(O)(c3ccc(-c4ncccn4)cn3)CC2)C1)c1cccc(C(F)(F)F)c1 (stereo partly specified)
Potency [1]: inactive | activity change, negative = inhibition [2]: -29.7%

COc1cc(C(=O)O)ccc1NC(=O)[C@@H]1N[C@@H](CC(C)(C)C)[C@](C#N)(c2ccc(Cl)cc2F)[C@H]1c1cccc(Cl)c1F
Potency [1]: inactive | activity change, negative = inhibition [2]: 1.92%

CN(CCO)C1CCN(c2ccc(Nc3ncc4c5ccnc(F)c5n(C5CCCC5)c4n3)nc2)CC1
Potency [1]: inactive | activity change, negative = inhibition [2]: -15.6% [at 27.1 µM]

O=C(Nc1ccc2c(c1)CCN(Cc1ncn[nH]1)C2)c1ccccc1-c1ccc(C(F)(F)F)cc1
Potency [1]: inactive | activity change, negative = inhibition [2]: -32.8%

Cc1nnc(C(C)C)n1C1CC2CCC(C1)N2CCC(NC(=O)C1CCC(F)(F)CC1)c1ccccc1 (stereo unspecified)
Potency [1]: inactive | activity change, negative = inhibition [2]: -24.8%

CC1(C)OC2=C(C(=O)c3ccccc3C2=O)[C@H](NCc2ccccc2)[C@@H]1O
Potency [1]: 10 µM (active) | Potency [2]: 3.16 µM (active)

CC(C)C(=O)OCC(=O)[C@@]12O[C@H](C3CCCCC3)O[C@@H]1C[C@H]1[C@@H]3CCC4=CC(=O)C=C[C@]4(C)[C@H]3[C@@H](O)C[C@@]12C
Potency [1]: inactive | activity change, negative = inhibition [2]: -13.1%

N#Cc1ccc(C2CCCc3cncn32)cc1 (stereo unspecified)
Potency [1]: inactive | activity change, negative = inhibition [2]: -13.4% [at 27.1 µM]

CC1(C(=O)O)CCC2(C)CCC3(C)C(=CC(=O)C4C5(C)CCC(OC6OC(C(=O)O)C(O)C(O)C6OC6OC(C(=O)O)C(O)C(O)C6O)C(C)(C)C5CCC43C)C2C1 (stereo unspecified)
Potency [1]: inactive | Potency [2]: inactive

CC1(C)O[C@@H]2C[C@H]3[C@@H]4CCC5=CC(=O)C=C[C@]5(C)[C@H]4[C@@H](O)C[C@]3(C)[C@]2(C(=O)CO)O1
Potency [1]: inactive | activity change, negative = inhibition [2]: 4.23%

O=C(NC[C@H](O)CN1CCc2ccccc2C1)c1cc(NC2COC2)ncn1
Potency [1]: inactive | activity change, negative = inhibition [2]: -13.5%

CCOc1cc(C(=O)N2CCC(N3CCN(C)CC3)CC2)ccc1Nc1ncc2c(n1)N(C1CCCC1)c1ccccc1C(=O)N2C
Potency [1]: inactive | Potency [2]: 25.1 µM (active)

CCn1c(N)c(C(=O)NC)c(=O)c2ccc(C#CC(C)(O)COC)nc21 (stereo unspecified)
Potency [1]: inactive | activity change, negative = inhibition [2]: 2.21%

C=C1/C(=C/C=C2\CCCC3(C)[C@@H]([C@H](C)/C=C/C=C/C(O)(CC)CC)CC[C@@H]23)C[C@@H](O)C[C@@H]1O (stereo partly specified)
Potency [1]: inactive | Potency [2]: inactive

CCOc1ccc(-n2c([C@@H](C)N(Cc3cccnc3)C(=O)Cc3ccc(F)c(C(F)(F)F)c3)nc3ncccc3c2=O)cc1
Potency [1]: inactive | activity change, negative = inhibition [2]: -17.6%

CN1C(=O)N[C@@H](Cc2c[nH]c3c(Cl)cccc23)C1=O
Potency [1]: inactive | activity change, negative = inhibition [2]: 1.88%

O=C(Cc1ccccc1)Nc1nnc(CCSCCc2nnc(NC(=O)Cc3ccccc3)s2)s1
Potency [1]: inactive | Potency [2]: inactive

O=C(CCCc1ccc2cccnc2n1)NCc1cc(-c2ccc(F)c(C(F)(F)F)c2)no1
Potency [1]: inactive | activity change, negative = inhibition [2]: -12.5%

OCCn1cc(-c2ccc3c(c2)CC/C3=N\O)c(-c2ccncc2)n1
Potency [1]: inactive | Potency [2]: inactive

CC1(N)CCN(c2cnc(-c3cccc(Cl)c3Cl)c(N)n2)CC1
Potency [1]: inactive | activity change, negative = inhibition [2]: -2.57% [at 27.1 µM]

C=CC(=O)N1C[C@H](Nc2ncnc3[nH]ccc23)CC[C@@H]1C
Potency [1]: inactive | Potency [2]: inactive

COc1ccc2[nH]c(C(=O)N3CCC(CC(C)(C)O)CC3)cc2c1
Potency [1]: inactive | Potency [2]: inactive

COc1cc2c(NC3CCN(C)CC3)nc(N3CCCN(C)CC3)nc2cc1OCCCN(C)C
Potency [1]: inactive | activity change, negative = inhibition [2]: -3.44%

C=C1[C@H](OC(=O)/C=C(\C)CC)C[C@@H](C(C)C)[C@@H]2[C@H]([C@@H](C)OC(C)=O)C(=O)C[C@@H]12
Potency [1]: inactive | activity change, negative = inhibition [2]: -14.8%

Nc1nccn2c(C3CCC(C(=O)O)CC3)nc(-c3cc4cccc(Cl)c4[nH]3)c12 (stereo unspecified)
Potency [1]: inactive | activity change, negative = inhibition [2]: -18%

CO[C@H]1O[C@@H]2O[C@@]3(C)CC[C@H]4[C@H](C)CC[C@@H]([C@H]1C)[C@@]24OO3
Potency [1]: inactive | activity change, negative = inhibition [2]: -14.8%

C=C1CCC[C@]2(C)C=C3OC(=O)C(C)=C3C[C@@H]12
Potency [1]: inactive | activity change, negative = inhibition [2]: -28.3%

C[C@H]1[C@H](C)CC[C@]2(C(=O)O)CC[C@]3(C)C(=CC[C@@H]4[C@@]5(C)CC[C@H](O)C(C)(C)[C@@H]5CC[C@]43C)[C@H]12
Potency [1]: inactive | activity change, negative = inhibition [2]: 0.662% | Potency [3]: inactive

CCC(=O)OCC(=O)C1(OC(=O)CC)C(C)CC2C3CCC4=CC(=O)C=CC4(C)C3(F)C(O)CC21C (stereo unspecified)
Potency [1]: inactive | activity change, negative = inhibition [2]: -47% | Potency [4]: 1.92 µM (active)

CON(C)C(=O)N1N=C(c2cc(F)ccc2F)S[C@@]1(CCCN)c1ccccc1
Potency [1]: inactive | activity change, negative = inhibition [2]: -86.6% | Potency [4]: 0.0241 µM (active)

N#Cc1ccc(N(Cc2ccc(Br)cc2)n2cnnc2)cc1
Potency [1]: inactive | activity change, negative = inhibition [2]: -18.8%

O=C1Cc2cc(C(=O)NC3C[C@H]4CC[C@@H](C3)N4S(=O)(=O)CC3CCN(CCCC(F)(F)F)CC3)c(Cl)cc2N1 (stereo partly specified)
Potency [1]: inactive | activity change, negative = inhibition [2]: -20.5%

COc1ccc(COc2ccc(Cc3cnc(N)nc3N)cc2OC)cc1
Potency [1]: inactive | activity change, negative = inhibition [2]: -52.5%
